Bioassay records: PubChem BioAssay, National Center for Advancing Translational Sciences (NCATS)
D2 ag-1: HTS Assay for Allosteric Agonists of the Human D2 Dopamine Receptor: Primary Screen for Agonists | D(2) dopamine receptor (Homo sapiens), P14416 | activation, % at 2 µM | HEK293 T-REx D2 cells, calcium flux agonist mode | actives 0.53% (n = 340,000);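 active means activation over 3 SD above normal in the single-dose calcium agonist read, cut at about 30% in these data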; further: 0% is about no effect
Target sequence (P14416 whole entry, looked up): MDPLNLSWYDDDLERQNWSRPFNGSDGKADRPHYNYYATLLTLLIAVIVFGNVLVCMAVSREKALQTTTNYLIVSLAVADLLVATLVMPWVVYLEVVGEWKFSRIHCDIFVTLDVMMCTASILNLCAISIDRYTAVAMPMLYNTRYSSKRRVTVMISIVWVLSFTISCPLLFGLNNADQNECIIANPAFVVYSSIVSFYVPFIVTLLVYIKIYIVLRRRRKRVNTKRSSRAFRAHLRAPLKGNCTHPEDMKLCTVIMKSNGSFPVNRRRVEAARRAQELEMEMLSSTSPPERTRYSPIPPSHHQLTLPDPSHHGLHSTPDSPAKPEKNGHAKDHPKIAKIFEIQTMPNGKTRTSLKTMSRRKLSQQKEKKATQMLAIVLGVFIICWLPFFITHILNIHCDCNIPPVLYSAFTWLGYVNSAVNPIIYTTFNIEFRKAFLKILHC
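Tetracycline-induced HEK293 Trex cells with D2 receptor force-coupled to calcium signaling, plated overnight at 30 C and loaded with no-wash calcium dye. Calcium flux read kinetically for 180 s after compound addition; responses flag agonists.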
D2 PAM-1: Beta-Arrestin HTS for Positive Allosteric Modulators of the Human D2 Dopamine Receptor: Potentiators; potentiation, % (concentration not given with the values); DiscoveRx D2 beta-arrestin cells, luminescence, 90 min; 100% = 57 uM dopamine signal; D(2) dopamine receptor (Homo sapiens), P14416; actives 0.23% (n = 360,000); in the data active means potentiation above about 50%; inconclusive means mostly about 30% to 49%
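PathHunter D2 cells, attached overnight at 37 deg C, received compound in DMSO plus dopamine at EC20 (50 nM final) for 90 min at 37 deg C. Beta-arrestin recruitment was read as luminescence after 1 h with detection reagent at ambient temperature.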
D2 ag-2: Beta-Arrestin HTS for Positive Allosteric Modulators of the Human D2 Dopamine Receptor: Agonists. activation, % (no concentration beside the values). AID 624465, 2012. DiscoveRx PathHunter D2 beta-arrestin, luminescence, 90 min; 100% = 57 uM dopamine signal. actives 0.084% (n = 360,000); in the data active means activation above about 40%; inconclusive means between about 15% and that limit
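DiscoveRx PathHunter D2 beta-arrestin cells (2,100/well) attached overnight, then compound-stimulated 90 min at 37 C in HBSS/10 mM HEPES/0.1% Tween-20 buffer; beta-galactosidase complementation read by luminescence after 1 h at ambient temperature. Dopamine 57 uM final (EC100) as control.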
D2 antag: HTS Assay for Allosteric Antagonists of the Human D2 Dopamine Receptor: Primary Screen for Antagonists. D(2) dopamine receptor (Homo sapiens), P14416. HEK293 TREx D2 cells, calcium flux, dopamine EC80. inhibition, % at 10 µM. actives 2% (n = 340,000); in the data active means inhibition above about 30%; inactive means below that, where a call was filed; further: 0% is about no effect
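Dopamine at EC80 is the agonist stimulus; test compounds precede it by 180 s. Calcium flux read kinetically in a force-coupled, inducible HEK293 T-REx D2 cell line.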
D2 PAM-2: HTS Assay for Positive Allosteric Modulators of the Human D2 Dopamine Receptor: Primary Screen for Potentiators. actives 0.34% (n = 340,000). HEK293 T-REx D2, calcium flux, EC20 dopamine potentiation. D(2) dopamine receptor (Homo sapiens), P14416. potentiation, % at 10 µM;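 active means potentiation over 3 SD above the plate norm, cut at about 30% in these data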; further: 0% is about no effect
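Potentiation of an EC20 dopamine calcium response is measured in a force-coupled, tetracycline-inducible Hek293 Trex D2 line. Compound-only kinetic reads over 180 s flag agonists before dopamine addition.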
Active calls of the source: *; ? = inconclusive; / = no result shown. The list is not random: actives were taken first. Their share in the collection is about 2.4%.

SMILES	D2 ag-1	D2 PAM-1	D2 ag-2	D2 antag	D2 PAM-2
COc1ccc(CCNC(=O)CSc2cn(Cc3ccccc3)c3ccccc23)cc1OC	-0.8	-3.3	-4.9	-9.6	-0.1
CCOc1ccccc1OCCN1CCC(Cc2ccccc2)CC1	-2.1	-19.2	0.0	64.0*	-18.1
Cc1ccccc1C(=O)NC1CC2CCCC(C1)N2Cc1ccccc1 (stereo unspecified)	-2.0	0.1	-5.8	71.4*	-20.2
COc1ccc(-c2cc(C(=O)Nc3cccnc3Cl)no2)cc1	0.9	3.4	2.6	18.0	-7.3
O=C(CSc1nnc(NC(=O)c2cccc(F)c2)s1)NCC1CCCO1 (stereo unspecified)	/	-3.4	-1.0	/	10.5
O=C1CSC(c2cccnc2)N1CCc1ccccn1 (stereo unspecified)	-1.6	-10.3	-5.3	54.6*	-2.7
O=c1cc(N2CCCCC2)c(-c2ccccc2)nn1Cc1c(Cl)cccc1Cl	0.3	-10.3	-3.9	31.9*	15.8
COc1ccc(CNC(=O)N2CCc3ccccc3C2)cc1	-1.2	-10.4	-3.6	34.1*	7.7
COc1cc(Cl)c(C)cc1NC(=O)CC1SC(N2CCOCC2)=NC1=O (stereo unspecified)	-0.8	-4.4	-0.4	99.2*	-23.0
Cc1ccc(S(=O)(=O)NCCSc2nncn2C)cc1	0.2	-3.7	0.9	-16.2	35.1*
O=C(CCCN1CCC(O)(c2ccc(Br)cc2)CC1)c1ccc(F)cc1	1.0	-33.0	-3.9	78.5*	-20.4
Cc1ccc(S(=O)(=O)Nc2ccc(O)c3cccnc23)cc1	-1.5	?	9.8	20.4	31.1*
CCOC(=O)c1c(NC(=S)NCc2ccccc2)sc2c1CCN(C(=O)OCC)C2	-0.1	-3.9	-8.0	17.9	5.9
O=C(c1ccc(Br)s1)N1CCN(Cc2ccc3c(c2)OCO3)CC1	-0.1	-22.1	-0.1	78.4*	-22.5
CCOc1ccccc1C(=O)NC1CC2CCCC(C1)N2Cc1ccc(C)cc1 (stereo unspecified)	-1.4	-19.3	-2.3	83.8*	-21.8
C[C@H](N)c1nnc(SCC(=O)c2ccc(Cl)cc2)o1	1.5	9.6	0.5	40.4*	8.4
CCOC(=O)C1(Cc2ccccc2C)CCCN(C(=O)c2cc(C3CC3)[nH]n2)C1 (stereo unspecified)	0.5	1.5	0.7	31.7*	-6.7
O=C(C1CCCN(S(=O)(=O)c2cccc3nsnc23)C1)N1CCN(c2ccccc2F)CC1 (stereo unspecified)	0.3	/	/	/	15.2
COc1ccc(CSc2nc(C)cc(=O)[nH]2)cc1Br	1.2	-0.2	-1.2	2.7	2.2
CC(C)N(Cc1nc(-c2ccccc2)no1)C(=O)CN1C(=O)c2ccccc2C1=O	0.3	4.5	5.5	-5.6	35.8*
COC(=O)c1ccc(OCC(O)CN2CCN(CC(O)COc3ccc(C(=O)OC)cc3)CC2)cc1 (stereo unspecified)	0.0	-3.7	-1.8	3.6	10.4
Cc1ccc2[nH]c(=O)c(CN(CCCN3CCOCC3)C(=O)Nc3ccc(Cl)cc3)cc2c1	-0.4	-14.0	4.4	31.3*	-0.7
COc1ccc(Cl)cc1NC(=O)C(C)N1CCN(C/C=C/c2ccccc2)CC1 (stereo unspecified)	11.6	-33.1	-1.9	-11.0	-16.0
CCC(C)c1ccccc1N1CC(C(=O)N2CCN(S(=O)(=O)c3cccc([N+](=O)[O-])c3)CC2)CC1=O (stereo unspecified)	0.7	8.0	3.7	35.8*	-8.1
Cc1cc(C)cc(OCC(=O)OCC(=O)Nc2cc(S(=O)(=O)N3CCOCC3)ccc2Cl)c1	/	-9.5	4.3	/	/
SMILES	D2 ag-1	D2 PAM-1	D2 ag-2	D2 antag	D2 PAM-2
Cc1ccc(CNC(=O)CN(C)S(=O)(=O)c2ccc3c(c2)c(=O)n(C)c(=O)n3C)cc1	/	/	/	/	1.4
COc1ccc2c(c1)NC(c1ccc(Cl)cc1)=NC(c1cccs1)=N2	-1.1	/	/	/	-0.2
OCCC1CN(Cc2cc(F)ccc2F)CCN1CCCc1ccccc1 (stereo unspecified)	-1.0	-5.8	-7.0	83.2*	-35.5
Cn1nnnc1SCC(=O)N1CCc2ccccc21	0.3	-7.0	-1.4	3.3	-0.8
Cc1c(NC(=O)CSc2ccccc2F)c(=O)n(-c2ccccc2)n1C	-0.8	0.0	-2.5	-15.6	45.6*
O=C(Nc1cccc2nsnc12)c1ccc(-c2cccc(Cl)c2)o1	-0.7	51.4*	0.7	-9.6	0.9
COC(=O)COc1ccc2oc(-c3ccc(OC)cc3)cc(=O)c2c1	0.5	/	/	/	-10.2
CCc1nc(C)cn1S(=O)(=O)c1cc(Br)c(C)cc1OC	-1.5	-12.0	-1.3	-7.0	18.3
CN(Cc1ccccc1)C(=C(Cl)Cl)/C(=C1/NCCN1C)[N+](=O)[O-]	0.1	-7.1	-1.0	7.4	2.4
CSc1nnc(NC(=O)c2cc(=O)c3cc(C)c(C)cc3o2)s1	0.3	/	/	/	-4.9
Fc1ccc(C2Nc3cccc4cccc(c34)N2)cc1	1.2	-1.2	8.0	-4.9	-1.0
CC(C)(C)OC(=O)N1CCC[C@H]1C(=O)Nc1ccc(Br)cc1	-0.6	-11.5	1.7	9.9	-3.5
COc1ccc(S(=O)(=O)N(C)C)cc1NC(=O)CCCSc1ccccc1	-0.6	-19.5	-4.5	47.7*	/
CCc1ccc(NC(=O)Cn2c(=O)ccc3cc(S(=O)(=O)N4CCCC4)ccc32)cc1	1.1	/	/	/	-1.7
O=C(Cn1cc(C(F)(F)F)ccc1=O)N1CCc2ccccc2C1	0.4	-1.3	-4.4	-0.8	3.2
CCN1CCN(S(=O)(=O)c2ccc(Cl)c(C(=O)NC(C)(C)C)c2)CC1	5.4	-2.6	-4.8	30.4*	-8.5
Cc1cc(=O)n(CC(=O)NC(C)c2ccccc2)c2c1c(C)nn2-c1cccc(F)c1 (stereo unspecified)	-0.7	/	/	/	-3.4
CCc1cc2c(cc3c(=O)n(CC(=O)NC(C)c4ccccc4)ncn32)s1 (stereo unspecified)	0.0	/	/	/	11.4
CCOC(=O)C1=C(CS(=O)(=O)c2cccc(C(F)(F)F)c2)NC(=O)NC1c1cccc(OC)c1 (stereo unspecified)	-0.3	/	/	/	2.5
COc1ccc2c(C(=O)NCc3ccc4c(c3)OCO4)c(-c3ccc(S(C)(=O)=O)cc3)sc2c1	/	-3.3	5.1	/	/
COc1ccc(C(=O)Nc2cccc(NC(=O)c3ccc(OC)c(OC)c3)n2)cc1OC	-0.9	85.3*	5.1	-3.9	4.5
O=C(COc1ccccc1)N1CCN(c2ccccc2)CC1	1.1	-9.7	-2.0	30.1*	0.8
Cc1ccc(NC(=O)CN2CCC(NC(=O)c3cccc(F)c3)CC2)cc1C	0.2	-37.4	0.5	5.9	-3.2
